The campaign covered roughly 5,500 compounds. About 2,000 (36%) were called active. Inconclusive results (about 18%) are left out. Rule as the data show it: active = normalized growth mostly below about 0.91 (no sharp cut-off); inconclusive = no clear call, values can overlap the other calls; inactive = mostly above about 0.92. The list shows a part of the results.
Assay: chemical genetic growth profiling, strain panel (AID 1159580);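 also: tested at 20 µM; growth read once vehicle control cultures reached saturation at 30 °C; 1 = growth at the plate median or of vehicle wells; lower values mean less growth of the strain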
Details: S. cerevisiae deletion strains, growth OD

Measured: normalized growth

CN=C(NC#N)NCCSCc1nc(N=C(N)N)cs1
inactive: locus YAL021C, strain ccr4, hits give low values 0.966 | locus YAL026C, strain drs2, hits give low values 0.981 | locus YAL030W, strain snc1, hits give low values 0.998 | locus YBL061C, strain skt5, hits give low values 0.988 | locus YBR009C, strain hhf1, hits give low values 0.99 | locus YBR023C, strain chs3, hits give low values 0.991 | locus YBR171W, strain sec66, hits give low values 0.975 | locus YBR231C, strain swc5, hits give low values 0.986 | locus YBR279W, strain paf1, hits give low values 0.99 | locus YCL011C, strain gbp2, hits give low values 0.966 | locus YCL016C, strain dcc1, hits give low values 0.984 | locus YCL061C, strain MRC1, hits give low values 0.974 | locus YCL069W, strain vba3, hits give low values 0.978 | locus YCR088W, strain abp1, hits give low values 0.967 | locus YDL005C, strain med2, hits give low values 0.986 | locus YDL040C, strain nat1, hits give low values 0.994 | locus YDR001C, strain nth1, hits give low values 0.978 | locus YDR069C, strain doa4, hits give low values 0.988 | locus YDR137W, strain rgp1, hits give low values 0.977 | locus YDR159W, strain sac3, hits give low values 0.985 | locus YDR195W, strain ref2 0.957 | locus YDR297W, strain sur2, hits give low values 0.976 | locus YDR334W, strain swr1, hits give low values 0.944 | locus YDR335W, strain msn5, hits give low values 0.974 | locus YDR392W, strain spt3, hits give low values 0.977 | locus YEL003W, strain gim4, hits give low values 0.977 | locus YEL037C, strain rad23, hits give low values 0.937 | locus YEL061C, strain CIN8 (second series), hits give low values 0.979 | locus YER015W, strain faa2, hits give low values 0.981 | locus YER016W, strain bim1, hits give low values 0.99 | locus YER111C, strain swi4, hits give low values 0.993 | locus YER155C, strain BEM2 (second series), hits give low values 0.99 | locus YFR010W, strain ubp6, hits give low values 0.96 | locus YGL167C, strain pmr1, hits give low values 0.982 | locus YGL173C, strain kem1, hits give low values 0.983 | locus YGL227W, strain vid30, hits give low values 0.981 | locus YGL240W, strain doc1, hits give low values 0.991 | locus YGL253W, strain hxk2, hits give low values 0.998 | locus YHR013C, strain ard1, hits give low values 0.97 | locus YHR027C, strain rpn1, hits give low values 0.984 | locus YHR142W, strain chs7, hits give low values 0.947 | locus YJL092W, strain hpr5, hits give low values 0.978 | locus YJL095W, strain BCK1 (second series), hits give low values 0.984 | locus YJL115W, strain asf1, hits give low values 0.959 | locus YJL129C, strain trk1, hits give low values 0.971 | locus YJL154C, strain vps35, hits give low values 0.979 | locus YJL164C, strain tpk1, hits give low values 0.989 | locus YJL166W, strain qcr8, hits give low values 0.987 | locus YJL187C, strain SWE1, hits give low values 0.985 | locus YKL160W, strain elf1, hits give low values 0.975 | locus YKR026C, strain gcn3, hits give low values 0.963 | locus YKR091W, strain srl3, hits give low values 0.986 | locus YLL001W, strain dnm1, hits give low values 0.985 | locus YLL026W, hits give low values 0.98 | locus YLL041C, strain sdh2, hits give low values 0.973 | locus YLR027C, strain aat2, hits give low values 0.984 | locus YLR221C, strain rsa3, hits give low values 0.987 | locus YLR258W, strain gsy2, hits give low values 0.996 | locus YLR262C, strain YPT6 (second series), hits give low values 0.984 | locus YLR320W, strain mms22, hits give low values 0.99 | locus YLR342W, strain FKS1, hits give low values 0.987 | locus YLR357W, strain rsc2, hits give low values 0.977 | locus YLR370C, strain arc18, hits give low values 0.983 | locus YLR384C, strain iki3, hits give low values 0.991 | locus YML120C, strain ndi1, hits give low values 0.949 | locus YMR058W, strain fet3, hits give low values 0.966 | locus YMR125W, strain sto1, hits give low values 0.992 | locus YMR129W, hits give low values 0.981 | locus YMR205C, strain PFK2, hits give low values 0.994 | locus YMR231W, strain pep5, hits give low values 0.984 | locus YNL071W, strain lat1, hits give low values 0.977 | locus YNL209W, strain ssb2, hits give low values 0.982 | locus YNL248C, strain rpa49, hits give low values 0.94 | locus YNL322C, strain KRE1 (second series), hits give low values 0.984 | locus YNR049C, strain mso1, hits give low values 0.982 | locus YOR001W, strain rrp6, hits give low values 0.975 | locus YOR070C, strain gyp1, hits give low values 0.999 | locus YOR080W, strain dia2, hits give low values 0.974 | locus YOR083W, strain WHI5, hits give low values 0.975 | locus YOR106W, strain vam3, hits give low values 0.983 | locus YOR265W, strain rbl2, hits give low values 0.991 | locus YOR270C, strain vph1, hits give low values 0.983 | locus YOR290C, strain snf2, hits give low values 1.01 | locus YPL051W, strain arl3, hits give low values 0.981 | locus YPL078C, strain atp4, hits give low values 0.976 | locus YPL106C, strain sse1, hits give low values 0.984 | locus YPL240C, strain hsp82, hits give low values 0.971

Reference: PubChem BioAssay AID1159580 (chemical genetic matrix, 2015)
